The list is not random: actives were taken first. Their share in the collection is about 3.8%.
Ecoli rRNA inh = reduced GFP signal of wild-type E. coli, primary screen, bacterial rRNA inhibitor project, GFP/RFP fluorescence, OD600, single point; E. coli WT GFP vs humanized-ribosome RFP mutants, 24 h; active compounds read low; DMSO median 0, no signal -100; GFP signal change (wild-type ribosome), % (concentration not given with the values); 350,000 compounds, 1.6% hits; AID 720706, 2013;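 active = significant combined selectivity score with lowered wild-type GFP, culture density cut under 30%, mutant RFP and density less affected; inactive = any of these conditions unmet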
ADAM17 inh = ADAM17 inhibitors, primary screen, biochemical, QFRET; AID 720648, 2013; recombinant ADAM17, EDANS/DABCYL FRET peptide cleavage; inhibition, % at 6.95 µM; 370,000 compounds, 0.83% hits;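 active = inhibition above the mean of compounds lying between control limits plus 3 SD, set per campaign, cut at about 8.5% in these data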
Target sequence (P78536 215-824 limits assumed): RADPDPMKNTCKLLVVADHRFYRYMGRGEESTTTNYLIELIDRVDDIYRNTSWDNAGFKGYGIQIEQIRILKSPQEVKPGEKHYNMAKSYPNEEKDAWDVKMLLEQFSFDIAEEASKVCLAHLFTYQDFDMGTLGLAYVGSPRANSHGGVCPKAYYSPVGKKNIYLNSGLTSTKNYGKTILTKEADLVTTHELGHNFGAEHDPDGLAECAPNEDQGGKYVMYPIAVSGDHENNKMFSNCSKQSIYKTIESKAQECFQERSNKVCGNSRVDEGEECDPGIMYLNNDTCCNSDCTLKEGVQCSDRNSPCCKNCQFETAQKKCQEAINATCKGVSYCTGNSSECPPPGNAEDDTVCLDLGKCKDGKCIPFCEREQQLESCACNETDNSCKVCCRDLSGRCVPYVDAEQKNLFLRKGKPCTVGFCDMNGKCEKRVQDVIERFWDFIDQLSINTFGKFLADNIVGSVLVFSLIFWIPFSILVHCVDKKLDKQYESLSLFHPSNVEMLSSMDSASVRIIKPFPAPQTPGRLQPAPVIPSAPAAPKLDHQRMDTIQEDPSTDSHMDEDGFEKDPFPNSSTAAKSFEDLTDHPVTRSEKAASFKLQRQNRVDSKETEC
proKLK7 act = proKLK7 zymogen activators, primary screen, biochemical, fluorescence intensity | activation, % at 7 µM | purified proKLK7, EDANS-DABCYL substrate fluorescence; 100% is mature enzyme control, 0% vehicle | 370,000 compounds, 0.9% hits | Kallikrein-7 (Homo sapiens), P49862;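 active = activation above the mean of all tested compounds plus 3 SD, computed per campaign excluding outliers beyond control limits, cut at about 13% in these data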
ADAM10 inh = human ADAM10 inhibitors, primary screen, biochemical, QFRET, HTS; Disintegrin and metalloproteinase domain-containing protein 10 (Homo sapiens), O14672; inhibition, % at 7 µM; 370,000 compounds, 0.62% hits; recombinant ADAM10, EDANS/DABCYL FRET peptide cleavage, 3 h;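 active = inhibition above a per-campaign cutoff equal to the mean of compounds falling between control-based bounds plus 3 SD, cut at about 20% in these data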
FGF22 binding = binders of human FGF22 protein, primary screen, FGF22 synaptogenesis inhibitor project, biophysical, thermal shift, single point; 340,000 compounds, 1.5% hits; AID 651658, 2012; activity (Tm shift, normalised), % at 9.99 µM; Fibroblast growth factor 22 (Homo sapiens), Q9HCT0; recombinant FGF22 thermal shift, SYPRO orange fluorescence; percent of sucrose octasulfate shift, DMSO zero;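 active = mean Tm shift, scaled 0 neutral to 100 positive control, at about 1.3% or above, every replicate too, limit read from the data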
A number is an active result.

Results for CN(Cc1ccccc1)C(=O)c1[nH]cnc1C(=O)Nc1ccccc1 ?
Ecoli rRNA inh: inactive; ADAM17 inh: inactive; proKLK7 act: inactive; ADAM10 inh: inactive; FGF22 binding: inactive

How did Nc1[nH]c(C(=O)c2ccccc2)c(-c2ccccc2Br)c1C(=O)c1ccccc1 do in these assays?
Ecoli rRNA inh: -41.1; ADAM17 inh: inactive; proKLK7 act: inactive; ADAM10 inh: inactive; FGF22 binding: inactive

How did CC(CSc1n[nH]c(=S)s1)c1ccccc1 (centres undefined) do in these assays?
Ecoli rRNA inh: inactive; ADAM17 inh: inactive; proKLK7 act: inactive; ADAM10 inh: inactive; FGF22 binding: inactive

Results for O=C(O)CCC(=O)NCc1c(Cl)cccc1Sc1ccc(Cl)cc1 ?
Ecoli rRNA inh: -25; ADAM17 inh: inactive; proKLK7 act: inactive; ADAM10 inh: inactive; FGF22 binding: inactive

What do the screens show for `CC1=C(C(=O)OC(C)C)C(c2cn(-c3ccccc3)nc2-c2cccs2)NC(=O)N1` (centres undefined)?
Ecoli rRNA inh: inactive; ADAM17 inh: inactive; proKLK7 act: inactive; ADAM10 inh: inactive; FGF22 binding: 44

What do the screens show for `CC1CCCCN1C(=O)Cn1nnc(-c2cccnc2)n1` (centres undefined)?
ADAM17 inh: inactive; proKLK7 act: inactive; ADAM10 inh: inactive

How did COc1ccc(S(=O)(=O)N(C)Cc2cccs2)cc1Br do in these assays?
ADAM17 inh: inactive; proKLK7 act: inactive; ADAM10 inh: inactive

What do the screens show for `O=C(C[n+]1cc(-c2ccccc2)n2c1CCCCC2)c1ccc(Cl)cc1`?
Ecoli rRNA inh: -40; ADAM17 inh: inactive; proKLK7 act: inactive; ADAM10 inh: inactive; FGF22 binding: inactive

What do the screens show for `COc1ccc(NC(=O)Nc2ccc3c(c2)C(=O)N([C@@H](C)CO)C[C@@H](C)[C@@H](CN(C)S(=O)(=O)c2ccc(F)cc2)OCCCC[C@H](C)O3)cc1`?
Ecoli rRNA inh: inactive; FGF22 binding: inactive

Results for CCCN1[C@H](CO)[C@H](c2ccc(-c3ccccc3F)cc2)[C@@H]1CNC(=O)C1CCC1 ?
Ecoli rRNA inh: inactive

Results for COc1cc(/C=N/NC(=O)c2cccc([N+](=O)[O-])c2)cc(OC)c1O ?
Ecoli rRNA inh: inactive; ADAM17 inh: inactive; proKLK7 act: inactive; ADAM10 inh: inactive; FGF22 binding: inactive

Results for O=C(O)/C=C/c1ccc(S(=O)(=O)Nc2ccc(OCc3ccccc3)cc2)cc1 ?
Ecoli rRNA inh: -24.0; ADAM17 inh: inactive; proKLK7 act: inactive; ADAM10 inh: inactive; FGF22 binding: inactive

What do the screens show for `Cc1nc(NC(=O)CCl)sc1C(=O)N(C)C`?
Ecoli rRNA inh: inactive; ADAM17 inh: inactive; proKLK7 act: inactive; ADAM10 inh: inactive; FGF22 binding: 43

How did CC(C)NC(=O)N(C)C[C@@H]1OCCCC[C@H](C)Oc2ccc(NC(=O)Nc3ccc(C(F)(F)F)cc3)cc2C(=O)N([C@H](C)CO)C[C@@H]1C do in these assays?
Ecoli rRNA inh: inactive; FGF22 binding: inactive

How did CCS(=O)(=O)NCC[C@H]1CC[C@H](NC(=O)C2CCCCC2)[C@@H](CO)O1 do in these assays?
Ecoli rRNA inh: inactive

Results for C/C(=N\NC(=O)c1cc(-c2ccc(C)s2)[nH]n1)c1ccncc1 ?
Ecoli rRNA inh: -15.1; ADAM17 inh: inactive; proKLK7 act: inactive; ADAM10 inh: inactive; FGF22 binding: inactive

Results for CCCC#Cc1cnc2c(c1)C(=O)N([C@H](C)CO)C[C@H](C)[C@H](CN(C)C(=O)C1CCCCC1)O2 ?
Ecoli rRNA inh: inactive

What do the screens show for `Cc1cc(CSc2ccccc2)ccc1NC(=O)c1ccc(C)c([N+](=O)[O-])c1`?
ADAM17 inh: inactive; proKLK7 act: inactive; ADAM10 inh: inactive; FGF22 binding: 43.4

Results for O=C(COc1nncc2ccccc12)Nc1ccc(F)c(F)c1 ?
Ecoli rRNA inh: inactive; ADAM17 inh: inactive; proKLK7 act: inactive; ADAM10 inh: inactive; FGF22 binding: 43.3

Results for COc1ccc2c3c([nH]c2c1)[C@@H](CO)N(C(=O)CC1CC1)CC31CCN(Cc2cncnc2)CC1 ?
Ecoli rRNA inh: inactive

Results for CCCNC(=O)N1C[C@@H]2[C@H](c3ccccc31)[C@@H](CO)N2Cc1ccccc1F ?
Ecoli rRNA inh: inactive; FGF22 binding: inactive

What do the screens show for `Cc1csc2c(N3CCN(C(=O)Nc4ccccc4)CC3)ncnc12`?
Ecoli rRNA inh: -27.9; ADAM17 inh: inactive; proKLK7 act: inactive; ADAM10 inh: inactive; FGF22 binding: inactive

What do the screens show for `O=C(N=C1N=C2C=CC(Br)=CN2Cc2ccccc21)c1ccc([N+](=O)[O-])cc1[N+](=O)[O-]`?
Ecoli rRNA inh: inactive; ADAM17 inh: 9.1; proKLK7 act: inactive; ADAM10 inh: inactive; FGF22 binding: inactive

How did O=[N+]([O-])c1cc(-c2nnc(N3CCOCC3)c3ccccc23)ccc1N1CCOCC1 do in these assays?
Ecoli rRNA inh: -35.3; ADAM17 inh: inactive; proKLK7 act: inactive; ADAM10 inh: inactive; FGF22 binding: inactive

What do the screens show for `C/C(=N\NC(=O)COc1ccccc1-c1ccccc1)c1cccnc1`?
Ecoli rRNA inh: -40; ADAM17 inh: inactive; proKLK7 act: inactive; ADAM10 inh: inactive; FGF22 binding: inactive

How did Cc1ccccc1CC1(CO)CCCN(Cc2c(C)nn(C)c2Cl)C1 (centres undefined) do in these assays?
Ecoli rRNA inh: inactive; ADAM17 inh: inactive; proKLK7 act: inactive; ADAM10 inh: inactive; FGF22 binding: 44

How did Cc1cc(C(=O)Nc2sc3c(c2C#N)CCCCC3)cs1 do in these assays?
Ecoli rRNA inh: inactive; FGF22 binding: inactive

Results for Fc1cccc(COc2ccccc2C(=S)N2CCCC2)c1 ?
Ecoli rRNA inh: -30.0; ADAM17 inh: inactive; proKLK7 act: inactive; ADAM10 inh: inactive; FGF22 binding: inactive

What do the screens show for `Cc1ccc(C)n1-c1ccc(C(=O)Nc2ccccc2)cc1`?
Ecoli rRNA inh: inactive; ADAM17 inh: inactive; proKLK7 act: inactive; ADAM10 inh: inactive; FGF22 binding: 43.4

How did S=C(Nc1ccc(Oc2ccccc2)cc1)NC1CCCCC1 do in these assays?
ADAM17 inh: inactive; proKLK7 act: inactive; ADAM10 inh: inactive

Results for CO[C@@H]1CN(C)C(=O)c2ccc(NC(=O)c3nc4ccccc4s3)cc2OC[C@@H](C)N(Cc2cncnc2)C[C@@H]1C ?
Ecoli rRNA inh: inactive

Results for Cc1cccc(C)c1N=Cc1c(C(F)(F)F)[nH][nH]c1=O ?
Ecoli rRNA inh: inactive; ADAM17 inh: inactive; proKLK7 act: inactive; ADAM10 inh: inactive; FGF22 binding: 43.0

Screening data (PubChem)
